# Test results: PubChem BioAssay AID1240 (Sanford-Burnham Center for Chemical Genomics, 2008)
# Among all 50,000 compounds or so, about 800 (1.6%) showed an effect of 50% or more. This excerpt belongs to a sample that is enriched for strong results.
# Target: Bcl-2-like protein 10 (Homo sapiens) (UniProt Q9HD36)
# Assay: Phenotype converters, Bcl-B/TR3 peptide binding displacement, primary biochemical FP (AID 1240);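 further: 0% = Bcl-B with tracer peptide and DMSO and 100% = tracer peptide lacking Bcl-B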
# Settings: GST-Bcl-B / FITC-TR3 peptide fluorescence polarization; stronger effect = higher value; compound at 3.75 mg/L
# Bcl-2-like protein 10 (Homo sapiens), sequence (Q9HD36 whole entry, looked up): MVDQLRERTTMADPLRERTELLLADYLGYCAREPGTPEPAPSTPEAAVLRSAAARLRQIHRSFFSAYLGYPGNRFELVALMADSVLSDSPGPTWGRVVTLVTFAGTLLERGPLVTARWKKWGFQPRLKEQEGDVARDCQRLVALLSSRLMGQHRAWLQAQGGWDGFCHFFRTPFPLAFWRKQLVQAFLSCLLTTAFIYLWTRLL
row,Compound,displacement [%]
1,COc1ccccc1-c1coc2c(CN3CCN(C)CC3)c(O)ccc2c1=O,-1.3
2,O=C1NC(=S)N(c2ccc(Br)cc2)C(=O)/C1=C\c1ccc(-c2ccc([N+](=O)[O-])cc2)o1,16.2
3,COc1ccc(C(=O)N2CCN(Cc3cccc(Oc4ccccc4)c3)CC2)cc1OC,6.4
4,CC(=O)c1ccc(NC(=O)c2ccc3c(c2)C(=O)N(c2ccc(C)c(C)c2)C3=O)cc1,8.9
5,O=C1/C(=C\Nc2cc(Cl)ccc2O)CCc2ccccc21,85.9
6,COc1ccccc1C/C(N)=N/OC(=O)COc1ccc2ccccc2c1,5.6
7,O=C(Nc1cccc2nsnc12)c1ccco1,4
8,COc1cc(/C=C2\C=C(c3ccc(C)cc3)OC2=O)ccc1OC(C)=O,59.2
9,CCOc1ccc(/C=C2/C(=O)NC(=O)N(c3ccc(OC)cc3)C2=O)c(OCC)c1,-4
10,Cc1cc(/C=C2\C(=O)NC(=S)N(c3cccc(Cl)c3Cl)C2=O)c(C)n1C,0.8
11,O=C(/C=C/c1ccc(Cl)cc1)Nc1ccc(-c2nc3ccccc3o2)c(O)c1,-0.3
12,O=C(Nc1cccc(Oc2ccc3c(c2)C(=O)N(c2ccccc2)C3=O)c1)c1cccc([N+](=O)[O-])c1,12.7
13,O=C1CS/C(=N/N=C/c2ccc3c(c2)OCO3)N1,-8.7
14,O=C(CCCN1C(=O)/C(=C\c2cccs2)SC1=S)Nc1ccccn1,13.2
15,CC1CC(C)CN(S(=O)(=O)c2ccc(F)cc2)C1 (stereo unspecified),-9
16,CC(=O)Nc1ccc(I)cc1C,-5
17,CCC(=O)Nc1ccc(NC(=O)/C=C/c2ccc(-c3ccc(Cl)cc3Cl)o2)cc1,-14.5
18,COc1ccc(Cl)cc1NC(=O)c1cccc(F)c1,-13.8
19,C=C(C)CSc1nnc2n(-c3ccc(OC)cc3)c(=O)c3c4c(sc3n12)CCCC4,3
20,Brc1ccc(Nc2nc(-c3ccncc3)nc3ccccc23)cc1,44.4
21,COC(=O)c1cc(C(=O)Nc2ncccc2C)cc([N+](=O)[O-])c1,55.2
22,CCN(CC)c1ccc(/C=C2\C(=O)NC(=O)N(c3ccc(OC)cc3)C2=O)c(OC)c1,10

row,Compound,displacement [%]
1,Cc1ccc(C(=O)NCCCN2CCOCC2)c2ccccc12,-1.8
2,N#C/C(=C/c1ccc(-c2ccc(S(N)(=O)=O)cc2)o1)C(=O)Nc1ccccc1,-0.4
3,CC1CN(C(=O)c2ccccc2C(=O)c2ncc[nH]2)CC(C)O1 (stereo unspecified),-0.9
4,O=C1NC(=S)S/C1=C/c1ccc(Oc2ccc(C(F)(F)F)cc2[N+](=O)[O-])c(Cl)c1,2.8
5,COC(=O)CN1C(=O)/C(=C/c2ccc(OCc3ccccc3Cl)c(OC)c2)SC1=S,10.3
6,O=C(NCc1cccs1)c1cc2n(n1)C(C(F)(F)F)CC(c1cccs1)N2 (stereo unspecified),0
7,COc1cc(OC)c(OC)cc1CN1CCN(Cc2cc(OC)c(OC)cc2Br)CC1,1.2
8,CCc1c(C)nc(N)nc1N1CCCC1,13.1
9,CCOC(=O)C1=C(C)N=c2s/c(=C\c3cccc([N+](=O)[O-])c3)c(=O)n2C1c1ccccc1F (stereo unspecified),138
10,Cc1ccc(S(=O)(=O)N2CCCCCC2)cc1,-12.9
11,CCOC(=O)c1ccc(N/C=C/C(=O)c2cccs2)cc1,14.1
12,Cc1ccc(OCC(=O)NN)c(Br)c1,-6.5
13,N#C/C(=C\c1cccs1)c1nc(-c2ccc(Br)cc2)cs1,5.9
14,Cc1ccccc1/C=C1/SC(=Nc2ccc(F)cc2)NC1=O,7.8
15,COc1ccc(C(=O)N2CCCc3ccccc32)cc1OC,-3.3
16,c1cc2c(cc1NC1CCCCC1)OCO2,130
17,C/C(=C\C(=O)c1ccc(Cl)cc1)Nc1ccc(Br)c(C)c1,4.4
18,COc1cc2nnc(/C=C/C(C)=O)c(-c3ccc(C)o3)c2cc1OC,48
19,CC(=O)Nc1ccc2sc(C)nc2c1,12.9
20,O=c1nc(/C=C/c2cc3c(cc2Br)OCO3)cc(C(F)(F)F)[nH]1,115
21,Cc1ccc(-n2nc3cc(C)c(NC(=O)c4cccc(C)c4)cc3n2)cc1,85.1
22,COc1ccccc1OCCn1cc(/C=C2/SC(=S)N(Cc3ccccc3)C2=O)c2ccccc21,112

row,Compound,displacement [%]
1,C/C(=N\N=C1\NC(=O)C(CC(=O)NCc2ccccc2)S1)C(C)C (stereo unspecified),0.3
2,CCOC(=O)c1c(N)sc(C(=O)Nc2ccccc2F)c1C,12.7
3,CCOc1ccc(C(=O)Nc2ccc3oc(-c4ccncc4)nc3c2)cc1Cl,-9.5
4,Cc1ccc(/C=C/C(=O)Nc2ccc(C)c([N+](=O)[O-])c2)o1,62
5,O=C(COc1ccc([N+](=O)[O-])cc1)Nc1cc(-c2nc3ccccc3s2)ccc1Cl,9
6,O=C(CSc1nc2ccccc2s1)Nc1nc2ccccc2s1,7.4
7,CCCOc1ccc(C2=NNC(=O)CC2)cc1,3.6
8,CCOc1ccc(C2C(C(=O)/C=C/c3ccccc3)=C(O)C(=O)N2CCCCCC(=O)O)cc1 (stereo unspecified),-1
9,O=C(O)C(Cc1ccccc1)N1C(=O)/C(=C/c2ccc(O)cc2)SC1=S (stereo unspecified),-23.7
10,COc1ccc2[nH]c3c(c2c1)CCn1c-3nc2scc(-c3ccccc3)c2c1=O,0.2
11,CC(C)CC(NC(c1ccccc1)(c1ccccc1)c1ccccc1)C(=O)O (stereo unspecified),8.9
12,COc1ccc(C(NC(C)=O)NC(C)=O)cc1OC,6.3
13,COc1ccc(CC(=O)Nc2ccc(Cl)c(C(F)(F)F)c2)cc1OC,6.1
14,CCCCOc1ccc(/C=C2\SC(=S)N(C(C)C(=O)O)C2=O)cc1OC (stereo unspecified),3.8
15,CC1(C)CC(NC(=S)Nc2cccc(Cl)c2)CC(C)(C)N1,-3.3
16,CCOc1ccc(N2C(=O)NC(=O)/C(=C\c3ccc(-c4ccccc4C(=O)O)o3)C2=O)cc1,14.1
17,CCOC(=O)c1ccc(NC(=O)/C=C/c2ccc(Cl)cc2)cc1,16.8
18,C=CCN1C(=O)/C(=C\c2cccc(OCc3cccc4ccccc34)c2)SC1=S,15.9
19,COc1ccccc1NC(=O)c1cccc2c(Br)cccc12,-5.4
20,Cc1oc2c(CN3CCCC3)c(O)ccc2c(=O)c1-c1nc2ccccc2s1,12.7
21,COc1ccc(/C=C(/C#N)C(=O)Nc2cccc(Br)c2)c(OC)c1,-8.7
22,Cc1cc(C)nc(SCC(=O)N(c2ccccc2)c2ccccc2)n1,-6.6

row,Compound,displacement [%]
1,O=C1C(=O)N(c2nncs2)C(c2ccc(F)cc2)/C1=C(\O)c1ccccc1 (stereo unspecified),13.6
2,O=C1OC(c2ccccc2Br)=N/C1=C\c1cc2c(cc1Cl)OCO2,116
3,CCOc1ccc(N2C(=O)NC(=O)/C(=C/c3cc(Br)c(OCC)c(OC)c3)C2=O)cc1,-6.7
4,CCOC(=O)c1c(-c2ccccc2)csc1NC(=O)c1ccc(C)cc1,-5.7
5,CCOc1cc(/C=C2\SC(=S)N(CC(=O)OC)C2=O)ccc1O,122
6,COc1ccc(-c2csc(/C(C#N)=C/c3sccc3C)n2)cc1OC,181
7,CC(=O)Nc1ccc(S(=O)(=O)/N=C2\C=CC(=O)c3ccccc32)cc1,22.2
8,Cn1nnnc1SCc1ccc(F)cc1,-4
9,O=S(=O)(Nc1nc2ccccc2nc1Nc1ccccc1)c1ccccc1,16.9
10,CCN1C(=O)/C(=C\c2ccccc2)C(C(=O)OC)=C1C,-23.3
11,C=CCN1C(=O)/C(=C\c2ccc(OCc3cccc4ccccc34)cc2)SC1=S,87.1
12,CC(c1ccccc1)N1C(=O)C(=Cc2c(NCC3CCCO3)nc3ccccn3c2=O)SC1=S (stereo unspecified),-14.7
13,CCOc1ccc(C(=O)Nc2ccc([N+](=O)[O-])cc2)cc1Cl,-9.7
14,O=C(/C=C/c1ccccc1)Nc1nnc(-c2ccncc2)s1,-6
15,COc1ccccc1NC(=O)N1CCOCC1,-6.8
16,O=c1oc(-c2ccco2)nc2ccc(Cl)cc12,13.6
17,Cc1ccc2nc(/C(C#N)=C\c3ccc(Br)cc3)[nH]c2c1,136
18,COC(=O)c1ccc(NC(=O)CC2Nc3ccccc3NC2=O)cc1 (stereo unspecified),108
19,Fc1ccc(-c2ccc(/C=N/n3cnnc3)o2)cc1,7.8
20,CN1C(=O)NC(=O)/C(=C/c2ccc(-c3ccc(Cl)c(Cl)c3)o2)C1=O,-7.2
21,COC(=O)c1cc(Nc2nc3ccccc3nc2NS(=O)(=O)c2ccccc2)ccc1Cl,158
22,CN1CCc2c(sc3c2C(=O)NC(c2ccc(Cl)s2)N3)C1 (stereo unspecified),4

row,Compound,displacement [%]
1,O=C(Nc1ccccc1)C1C2C3CCC(C3)C12 (stereo unspecified),4
2,N=C(SC1CC(=O)N(c2cccc3ccccc23)C1=O)N1N=C(c2cccs2)CC1c1ccc(Br)cc1 (stereo unspecified),85.7
3,N#C/C(=C\c1cccc(F)c1)c1nc(-c2ccc([N+](=O)[O-])cc2)cs1,8.5
4,NC(=O)c1cccc(N=Cc2c(O)ccc3ccccc23)c1,-0.3
5,Cc1ccccc1OCC(=O)N1CCCc2ccccc21,-4.9
6,CCCCOC(=O)c1cccc(NC(=O)c2cc3ccccc3oc2=O)c1,1.7
7,CCOC(=O)C(=C/C=C1/Sc2ccccc2N1C)C(=O)OCC,131
8,O=c1ccc([N+](=O)[O-])ccc1Nc1ccccn1,58.1
9,CCCC(=O)Nc1ccc(-c2nc3cc(C)c(C)cc3o2)c(O)c1,96.8
10,CCc1ccccc1NC1=C(Cl)C(=O)N(c2ccc(C)cc2C)C1=O,16.8
11,Cc1ccc(-c2nc3cc(NC(=O)COc4ccccc4C)ccc3o2)cc1,-6.6
12,COc1nccnc1NS(=O)(=O)c1ccc(NC(=S)NC(=O)c2ccc(F)c(F)c2)cc1,6.6
13,COc1ccccc1CNC(=O)C/C(C)=N/NC(=O)C(=O)NC(C)C,-14.6
14,Cc1ccc(S(=O)(=O)Oc2ccc(/C=C3/SC(=S)N(C)C3=O)cc2)cc1,-3.3
15,O=S(=O)(c1cccc2ccccc12)n1cnc2ccccc21,6.3
16,Cc1ccsc1/C=C1\SC(=S)N(C(C)c2ccccc2)C1=O (stereo unspecified),-6.6
17,Cc1ccccc1-c1nc2ccccc2c(=O)n1/N=C/c1ccc([N+](=O)[O-])cc1,12.8
18,CC1CN(C(=O)c2cccs2)CC(C)O1 (stereo unspecified),3.3
